Measured values taken from publication PMC5540273 (PLoS ONE, 2017).

tested on: PIK3CD; conditions: concentration: 1 μM, replicates: in singlicate; n = 1
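Further: KINOMEscan kinase panel screen.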

| SMILES | %Inh |
| --- | --- |
| FC(F)(F)c1ccc(/C=C/c2cncnc2Nc2ccc3[nH]c(Cc4ccccc4)nc3c2)cc1 [GW709199] | 0% |
| O=C(Nc1cccc(-c2nn3ccccc3c2-c2ccnc(Nc3cccc(F)c3)n2)c1)c1c(F)ccc(F)c1Cl [GSK357952] | 0% |
| O=C(Nc1ccccc1F)NC1CCN(c2ccnc(Nc3ccc(F)cc3)n2)CC1 [GSK1379800] | 0% |
| Cc1occc1-c1ncc(OC[C@@H](N)Cc2c[nH]c3ccccc23)cc1-c1ccc2[nH]nc(C)c2c1.O=C(O)C(F)(F)F [GSK682037] | 0% |
| C[C@@H]1CC[C@@H](C(=O)Nc2ccccc2)CN1c1cc(-c2ccc3c(N)n[nH]c3c2)nc(N)n1 [GSK2286062] | 0% |
| Cl.NC(=O)c1cccc(Nc2nccc(Nc3ccc(Oc4c(Cl)cccc4Cl)c(Cl)c3)n2)c1 [GW659009] | 4% |
| Cc1ccc(C(=O)Nc2ccc(Nc3ccnc4cc(-c5nccs5)ccc34)cc2O)cc1.Cl [GW494702] | 0% |
| CNC(=O)c1ccccc1Nc1nc(Nc2ccc(N3CCOCC3)cc2)ncc1Cl.Cl [GSK1576028] | 29% |
| COc1cc(Nc2nccc(-c3c(-c4cccc(NC(=O)c5c(F)cccc5F)c4)nn4ccccc34)n2)cc(OC)c1OC [GSK323521] | 0% |
| Nc1ncnc2c1nc(-c1ccccc1)n2-c1ccccc1 [SKF-97293] | 17% |
| Fc1ccc(-c2ncn(C3CCNCC3)c2-c2ccnc(Oc3ccc(-c4ccccc4)cc3)n2)cc1 [SB-245391] | 73% |
| Cl.Cl.NCC(NCc1ccc(-c2ccnc3[nH]ccc23)s1)c1ccccc1 (centres unmarked) [GSK1321565] | 2% |
| CC(=O)N1CCN(c2ccc(Nc3nccc(-c4sc(C(C)C)nc4-c4cccc(NS(=O)(=O)c5cccc(Cl)c5)c4)n3)cn2)CC1 [GSK1660437] | 0% |
| COc1ccc(Nc2nccc(N3CCC(NC(=O)Nc4cccc(OC)c4)C3)n2)cc1 (centres unmarked) [GSK1379742] | 0% |
| Cl.Cl.NCC(NC(=O)c1cc(-c2ccccc2)c(-c2ccnc3[nH]ccc23)s1)c1ccccc1 (centres unmarked) [GSK1321561] | 0% |
| O=C(Nc1n[nH]c2cc(-c3ccoc3)ccc12)C1CC1 [SB-738481] | 5% |

| SMILES | %Inh |
| --- | --- |
| Cl.c1ccc(-c2ccc3c(Nc4ccc5[nH]ccc5c4)ccnc3c2)nc1 [GW440138] | 2% |
| COc1cc(Nc2nccc(-c3c(-c4cccc(NC(=O)c5c(F)cccc5F)c4)nn4ncccc34)n2)cc(OC)c1OC [GSK327238] | 0% |
| CCCCc1nn2ncccc2c1-c1ccnc(Nc2ccc(N3CCN(C)CC3)cc2)n1 [GW684941] | 41% |
| Nc1ncc(-c2ccc3nccc(-c4ccncc4)c3c2)cc1S(=O)(=O)N1CCOCC1 [GSK1627798] | 94.1% |
| Cc1ccc(S(=O)(=O)Nc2ccc(Nc3nccc(Nc4cccc5[nH]ncc45)n3)cc2)cc1 [GSK581271] | 0% |
| COc1ccc(Nc2nccc(NCCNC(=O)c3cc4ccccc4s3)n2)cc1 [GSK1379896] | 0% |
| NCCCC(NC(=O)c1cc(Br)c(-c2ccnc3[nH]ccc23)s1)c1ccccc1.O=C(O)C(F)(F)F.O=C(O)C(F)(F)F (centres unmarked) [GSK1287544] | 0% |
| CC(C)c1nc(-c2cccc(NS(=O)(=O)c3c(F)cccc3F)c2F)c(-c2ccnc(Nc3ccc(N4CCOCC4)nc3)n2)s1 [GSK2008607] | 0% |
| O=C(NC1CCN(c2ccnc(Nc3ccc(F)cc3)n2)C1)c1cc2ccccc2s1 (centres unmarked) [GSK1379716] | 0% |
| Nc1ncc(-c2cccnc2)c2scc(-c3ccc4c(c3)CCN4C(=O)Cc3ccccc3)c12 [GSK683281] | 0% |
| CC(C)(C)c1ccc2nccc(Nc3cccc(O)c3)c2c1 [GW856795] | 3% |
| COc1cccc(C2=C(Nc3ccc(Cl)c(C(=O)O)c3)C(=O)NC2=O)c1 [SB-390769] | 0% |
| Cc1ccc(F)c(C(=O)Nc2cccc(-c3nn4ccccc4c3-c3ccnc(Nc4cccc(F)c4)n3)c2)c1F [GSK361061] | 0% |
| O=C(Nc1n[nH]c2nc(-c3ccc(O)cc3)ccc12)C1CC1 [SB-710363] | 0% |
| c1ccc(-c2n[nH]cc2Nc2ccnc3ccccc23)nc1 [GW694077] | 0% |
| CCn1c(-c2nonc2N)nc2c(C#CC(C)(C)O)ncc(OCCCCN)c21.O=C(O)C(F)(F)F.O=C(O)C(F)(F)F [GSK507274] | 0% |
